Data on 91 compounds can be found in article PMC4336329 (PLoS ONE, 2015).

Each structure is given as a SMILES string. The whole screen tested about 310,000 compounds, of which about 14,000 (4.5%) showed an effect of 50% or more. The effect is printed as a negative number. The list comes from a sample in which strong results are over-represented; it also holds similar structures and randomly drawn compounds.
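Note: peak tail current of the secondary pulse compared with the same well before compound.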

For this test, the target named is human ether-à-go-go-related gene (hERG) potassium channel (human, UniProt Q12809). The test can be described thus: primary screen, population patch clamp on CHO cells stably expressing hERG; higher = less effect of the substance.
Sequence of human ether-à-go-go-related gene (hERG) potassium channel (Q12809 whole entry, looked up): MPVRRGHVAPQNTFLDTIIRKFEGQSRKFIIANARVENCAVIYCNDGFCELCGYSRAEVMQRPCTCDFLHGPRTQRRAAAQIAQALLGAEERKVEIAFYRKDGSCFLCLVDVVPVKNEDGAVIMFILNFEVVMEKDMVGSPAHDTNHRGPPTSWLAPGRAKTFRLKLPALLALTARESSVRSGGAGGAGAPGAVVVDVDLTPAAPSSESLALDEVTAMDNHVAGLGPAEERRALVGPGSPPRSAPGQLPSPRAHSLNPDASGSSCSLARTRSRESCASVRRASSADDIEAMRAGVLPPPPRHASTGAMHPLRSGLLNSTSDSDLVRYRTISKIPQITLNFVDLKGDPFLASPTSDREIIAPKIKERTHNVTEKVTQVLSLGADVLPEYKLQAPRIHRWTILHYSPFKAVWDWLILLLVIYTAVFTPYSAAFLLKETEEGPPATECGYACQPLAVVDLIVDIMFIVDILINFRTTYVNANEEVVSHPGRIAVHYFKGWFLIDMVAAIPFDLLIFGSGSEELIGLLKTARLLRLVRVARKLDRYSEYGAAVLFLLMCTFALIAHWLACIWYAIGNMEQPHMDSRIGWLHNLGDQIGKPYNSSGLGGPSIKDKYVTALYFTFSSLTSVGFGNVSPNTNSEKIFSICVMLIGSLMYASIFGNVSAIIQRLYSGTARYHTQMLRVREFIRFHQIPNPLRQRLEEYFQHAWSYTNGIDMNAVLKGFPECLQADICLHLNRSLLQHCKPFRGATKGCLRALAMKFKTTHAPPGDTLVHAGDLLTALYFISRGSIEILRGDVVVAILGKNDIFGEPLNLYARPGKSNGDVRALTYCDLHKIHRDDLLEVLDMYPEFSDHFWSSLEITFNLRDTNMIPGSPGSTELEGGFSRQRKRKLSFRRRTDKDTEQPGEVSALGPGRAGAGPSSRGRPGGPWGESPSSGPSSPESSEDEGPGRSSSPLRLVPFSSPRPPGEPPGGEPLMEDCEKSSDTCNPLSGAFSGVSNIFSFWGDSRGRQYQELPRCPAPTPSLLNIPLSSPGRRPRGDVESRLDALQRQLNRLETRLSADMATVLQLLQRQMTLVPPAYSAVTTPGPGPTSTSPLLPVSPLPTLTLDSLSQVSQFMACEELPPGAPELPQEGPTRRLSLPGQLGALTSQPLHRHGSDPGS
As for `O=C(COc1ccc(Cl)cc1)N1CCN(Cc2ccccc2)CC1`, the “hERG current change (%, negative = inhibition) at 10uM” value was -32.9%. To `Cc1cc(C)c(NC(=O)Cn2nnc(C(=O)NCc3cccs3)c2N)c(C)c1` belongs 20%; to `Cn1c(=O)c(=O)n(C)c2cc(N3CCOCC3)c(NS(=O)(=O)c3ccc([N+](=O)[O-])cc3)cc21`, 2.58%; to `COc1ccc(Cl)cc1NC(=O)CSc1nnc(CNC(=O)c2cccs2)o1`, -39.8%. As for `Cl.O=C(CCN1CCOCC1)c1ccc(Br)cc1`, the figure is 25.2%; as for `CCC(=O)Nc1ccc2c(c1)nc(CCN1CCCCC1)n2C`, 7.26%. Regarding `CCOC(=O)c1c(C)[nH]c(C)c1S(=O)(=O)NCC(=O)Nc1ccccn1`, the “hERG current change (%, negative = inhibition) at 10uM” value was 17.9%. As for `O=C(NCCS(=O)(=O)N1CCN(c2ccccc2F)CC1)c1ccc(Br)o1`, the “hERG current change (%, negative = inhibition) at 10uM” value is -6.39%. With `O=C(CSCC(=O)NCc1ccco1)NCc1ccco1`, the “hERG current change (%, negative = inhibition) at 10uM” value is reported as -66%. To `Cc1ccccc1NC(=S)N(CCN1CCCCC1)Cc1ccco1` belongs -30.2%. To `O=C(C1=C[C@@H](c2ccc3c(c2)OCO3)C[C@@H](OCCCCO)O1)N1CCN(Cc2ccc3c(c2)OCO3)CC1` belongs -65.9%. On to `O=C(CN1C(=O)c2ccccc2C1=O)NCc1ccncc1`, for which the “hERG current change (%, negative = inhibition) at 10uM” value amounted to -33.1%. Turning to `COc1ccc(N2C(=O)CC(N3CCN(c4nc5ccccc5s4)CC3)C2=O)cc1` (stereo not shown), the “hERG current change (%, negative = inhibition) at 10uM” value is given as -30.9%. To `O=C1COc2ccc(S(=O)(=O)CCC(=O)N3CCN(c4cccc(Cl)c4)CC3)cc2N1` belongs -58.4%.

As to `Cc1nn(C)c(C)c1/C=C(/C(=O)C(C)(C)C)n1cncn1`, the “hERG current change (%, negative = inhibition) at 10uM” value is reported as 28.5%. To `CC1(C)CC(=O)C=C(c2ccc3[nH]ccc3c2)C1` belongs 1.61%; to `Cc1cc(NC(=O)c2cc(CC(C)C)on2)no1`, 7.66%; to `O=C(Nc1ccnn1C1CCN(Cc2ccccc2)CC1)C1CCOC1` (stereo not shown), 18.8%. For the compound `O=C1c2cccnc2C(=O)N1Cc1ccc(S(=O)(=O)NCc2ccco2)s1`, the “hERG current change (%, negative = inhibition) at 10uM” value is given as 16.2%. As for `O=C(NC1CCCCC1)c1ccc(S(=O)(=O)N2CCCCC2)cc1`, the figure is -6.43%; as for `COCCCNC(=O)Cn1ncc2ccsc2c1=O`, 13.6%. As for `C=CCNC(=O)C(C)N1c2cccc3cccc(c23)S1(=O)=O` (stereo not shown), the figure is 9.53%; as for `Cc1ccc(CN2CCN(CCC(C)C)C(CCO)C2)s1` (stereo not shown), -29.5%; as for `Nc1c2c(nc3ccn(Cc4ccccc4)c(=O)c13)CCC2`, -66%.

For `CCC(=O)c1ccc(OCC(=O)Nc2ccccc2C(=O)NC2CC2)cc1`, the “hERG current change (%, negative = inhibition) at 10uM” value is listed as -6.53%. As for `O=C(NNC(=O)c1cnccc1C(F)(F)F)c1ccc(Cl)cc1`, the figure is 11.1%; as for `CCOc1ccc(CN2CCN(S(=O)(=O)c3ccc(NC(C)=O)cc3)CC2)cc1.O=C(O)C(=O)O`, -50.4%; as for `CCOc1ccccc1C(=O)NCc1ccc2c(c1)OCO2`, -12.1%. For the compound `CC(=O)c1ccc(N2CCN(C(=O)c3cc(-c4ccncc4)nc4ccc(Br)cc34)CC2)cc1`, the “hERG current change (%, negative = inhibition) at 10uM” value was -42%. As for `O=C(CCNC(=O)c1ccco1)Nc1ccc(SC(F)F)cc1`, the figure is -52.7%. As for `CC(C)C(C(=O)NCC1CCCO1)N(Cc1ccccc1)C(=O)CNS(=O)(=O)c1ccccc1` (stereo not shown), the figure is 18.4%. As for `COc1ccc(/C=N/n2cncn2)cc1Cn1nc(C)c([N+](=O)[O-])c1C`, the figure is -53.6%. `COc1ccc(-c2nc(Cn3c(SCc4ccc(F)cc4)nc4ccncc43)c(C)o2)cc1OC`: the “hERG current change (%, negative = inhibition) at 10uM” value is -55.6%.

Regarding `COc1ccc(CN2CCC(Oc3ccc(C(=O)NCc4ccccn4)cc3)CC2)c(F)c1`, the “hERG current change (%, negative = inhibition) at 10uM” value is on record as -12.6%. As to `COCCNC(=O)C1CC2Cn3c(nc4ccccc43)C2N1C` (stereo not shown), the “hERG current change (%, negative = inhibition) at 10uM” value was 11.2%. To `CCN(c1ccc2c(c1)OCO2)S(=O)(=O)c1cc(Br)cc2c1N(C(=O)C1CC1)CC2` belongs 8.05%; to `Cc1ccc(NC(=O)C2CCCN2S(=O)(=O)c2ccc(-c3ccc(=O)[nH]n3)s2)c(C)c1` (stereo not shown), -15.4%; to `COc1ccc(CCNC(=O)c2sc3cc(C)ccc3c2Cl)cc1`, 3.77%. To `CCOC(=O)c1c(C)[nH]c(C(=O)OCC(=O)Nc2ccc(Cl)cn2)c1C` belongs 6.52%; to `CCOc1ccc(NC(=O)CSCC(=O)O)cc1`, 1.8%.

As to `COc1ccc(C(C)=O)cc1CSC(=N)N.Cl`, the “hERG current change (%, negative = inhibition) at 10uM” value is reported as 9.4%. To `COc1ccc(CN(CC(=O)NCc2ccco2)C(=O)CNS(=O)(=O)c2ccc(C)cc2)cc1` belongs -63.3%; to `CSCC[C@H](NC(=O)OC(C)(C)C)c1nnc(SCc2cccc(F)c2)o1`, -30.3%. With `N#CC1(NC(=O)CN2C(=O)c3ccc([N+](=O)[O-])cc3C2=O)CCCCC1`, the “hERG current change (%, negative = inhibition) at 10uM” value is 4.83%.

With `O=C(NCc1ccccc1)/C(=C/c1ccc([N+](=O)[O-])cc1)NC(=O)c1ccco1`, the “hERG current change (%, negative = inhibition) at 10uM” value was -62.7%.

Consider `CCc1ccc2oc(C(=O)N3CCN(C)CC3)cc(=O)c2c1`, for which the “hERG current change (%, negative = inhibition) at 10uM” value is -32.4%. As for `Cc1ccc(-n2c(C)nnc2SCC(=O)N2CCc3ccccc3C2)cc1`, the figure is -53.3%. As for `CCN(CC)CCn1c(NS(=O)(=O)c2ccc(C)cc2)nc2ccccc21`, the figure is -51%; as for `O=C(CSc1nnc(Cn2cnc3ccccc32)o1)c1ccccc1`, -7.21%. As for `CCOc1ccc(C(=O)N[C@H](C(=O)O)C(C)C)cc1`, the “hERG current change (%, negative = inhibition) at 10uM” value turned out to be 7.22%. As for `O=C(CCSCCC(=O)NCc1ccco1)NCc1ccco1`, the figure is 6.38%; as for `Cc1cccc(-c2nc(CSCC(=O)NCCCN3CCOCC3)c(C)o2)c1`, -11.3%. Take `N/C(Cc1ccc([N+](=O)[O-])cc1)=N\OC(=O)COc1ccccc1Cl`: the “hERG current change (%, negative = inhibition) at 10uM” value amounted to -21.2%. For `O=[N+]([O-])c1ccc(O)c(Nc2c([N+](=O)[O-])ccc3nonc23)c1`, the “hERG current change (%, negative = inhibition) at 10uM” value is on record as 16%.

In the case of `O=C(CC(SCCO)c1ccc2c(c1)OCO2)c1cccs1` (stereo not shown), the “hERG current change (%, negative = inhibition) at 10uM” value is given as -16.7%.

For `CC(=O)Nc1ccc(C(=O)OCc2ccc(F)cc2)cc1`, the “hERG current change (%, negative = inhibition) at 10uM” value is -10.9%. To `Cc1nc(SCC(=O)N2CC(=O)Nc3ccccc32)c2c(C)c(C)sc2n1` belongs -5.65%; to `COc1cc(OC)cc(C(=O)N[C@H](C(=O)Nc2cccc(S(=O)(=O)N3CCCC3)c2)C(C)C)c1`, 2.47%; to `CCC(C)NCC(O)(c1ccc(Cl)cc1)c1ccc(Cl)cc1` (stereo not shown), -37.7%. As for `CNC(=O)c1nc(C)n(-c2ccc([N+](=O)[O-])cc2)n1`, the figure is -3.99%. Take `Cn1c(CN2CCN(C(=O)c3ccccc3Cl)CC2)nc2cc([N+](=O)[O-])ccc21`: the “hERG current change (%, negative = inhibition) at 10uM” value is listed as -70.7%. As for `O=C(N=Nc1c(O)[nH]c2ccccc12)c1ccc2c(c1)OCO2`, the “hERG current change (%, negative = inhibition) at 10uM” value is recorded as 6.09%.

As to `COc1cc(NC(=O)c2ccc(COCC(F)(F)F)cc2)cc(OC)c1OC`, the “hERG current change (%, negative = inhibition) at 10uM” value is on record as 1.25%. For the compound `O=C1CCCc2ccccc2N1Cc1cccc(Cl)c1`, the “hERG current change (%, negative = inhibition) at 10uM” value is -16.3%. For `CN(C)c1ccc(/C=C2\CC3C4CC=C5CC(O)CCC5(C)C4CCC3(C)C2=O)cc1` (stereo not shown), the “hERG current change (%, negative = inhibition) at 10uM” value is 3.55%. As for `COc1ccc(Cc2nc3ccc(C(=O)N(C)CCCN4CCOCC4)cc3o2)cc1`, the figure is 10%. As for `CC(C)(C)c1ccc(OCCCN2CCCC2)cc1`, the figure is -56.4%; as for `O=C(Nc1ccc(S(=O)(=O)N2CCCCC2)cc1)c1ccc(=O)[nH]c1`, 7.49%; as for `O=C(c1ccccc1)N1CCN(c2ncnc3c(-c4ccccc4)nsc23)CC1`, 6.38%. As for `CC1=NN(C(=O)c2ccc(Cn3nc(C)c([N+](=O)[O-])c3C)cc2)C(O)(C(F)(F)F)C1` (stereo not shown), the figure is -28.8%. Regarding `COc1ccc(-n2c(Cc3cc(=O)[nH]c(=O)[nH]3)nnc2SCC(=O)Nc2cc(C(F)(F)F)ccc2Cl)cc1`, the “hERG current change (%, negative = inhibition) at 10uM” value is -3.73%. `Cc1cc(Cl)c(S(=O)(=O)NC2CCCC2)cc1OCC(=O)NC1CCCCC1`: the “hERG current change (%, negative = inhibition) at 10uM” value is on record as -7.18%.

Regarding `O=C(CCn1nc(-c2ccccc2)ccc1=O)N1CCN(c2ccccc2)CC1`, the “hERG current change (%, negative = inhibition) at 10uM” value is reported as -11.2%. Take `Cc1cc(Cl)c(OCCCNC2CCCC2)c(Br)c1.O=C(O)C(=O)O`: the “hERG current change (%, negative = inhibition) at 10uM” value was -56.9%. `CC(C)(C)C(=O)Nc1nnc(SCC(=O)NC2CCCCC2)s1`: the “hERG current change (%, negative = inhibition) at 10uM” value is on record as 2.34%.

Turning to `Cc1ccc(C(=O)N/C(=C\c2ccc(-c3ccccc3[N+](=O)[O-])o2)C(=O)NCCCN(C)C)cc1`, the “hERG current change (%, negative = inhibition) at 10uM” value is -74.5%. To `Cc1cc(Cl)c(OCCCCNC(C)(C)C)c(Br)c1.O=C(O)C(=O)O` belongs -40.7%; to `CCCOc1ccc(Cn2c(O)cc(=O)[nH]c2=O)cc1`, 14.1%; to `COc1ccc(NC(=O)CN2CCN(c3ccccc3C)CC2)cc1`, -41.2%. `Cc1sc(NC(=O)c2ccccc2)c(C(c2ccc(Cl)cc2)N2CCN(CCO)CC2)c1C` (stereo not shown): the “hERG current change (%, negative = inhibition) at 10uM” value is given as -4.47%. As to `CCn1cc(CN2CCc3c([nH]c4ccccc34)C2c2ccc(F)c(OC)c2)c(C)n1` (stereo not shown), the “hERG current change (%, negative = inhibition) at 10uM” value worked out at 6.94%.

Consider `COc1ccc(CCN(C)C(=O)C2CCCN(Cc3ccc(OC)c(OC)c3)C2)cc1OC.O=C(O)C(=O)O` (stereo not shown), for which the “hERG current change (%, negative = inhibition) at 10uM” value stood at -3.31%.

As for `CN(C)CCCN(C(=O)CCc1ccccc1)c1nc2ccc(Br)cc2s1.Cl`, the “hERG current change (%, negative = inhibition) at 10uM” value turned out to be -3.24%. With `CC(=O)Nc1cccc(OCc2cnc(Cl)s2)c1`, the “hERG current change (%, negative = inhibition) at 10uM” value was found to be 11.4%. Take `C/C=C(\C)C(=O)OC1C(C)=C2C(C1OC(=O)CCCCC)C(C)(OC(C)=O)CC(OC(=O)CCC)C1(O)C2OC(=O)C1(C)O` (stereo not shown): the “hERG current change (%, negative = inhibition) at 10uM” value turned out to be -6.49%.

Turning to `COc1cc(C(=O)NCC(=O)N2CC=C(c3ccccc3)CC2)cc(OC)c1OC`, the “hERG current change (%, negative = inhibition) at 10uM” value is on record as -51.2%. Consider `O=C(Nc1nccs1)c1cc2c(s1)CCCCC2`, for which the “hERG current change (%, negative = inhibition) at 10uM” value is 6.98%. As for `COc1cc(CC(=O)OCC(=O)N2CC(C)CC(C)C2)cc(OC)c1OC` (stereo not shown), the figure is 30.9%.

`COC(=O)c1cc(C)nc2c1C(=O)C(=O)C=C2N1CCOCC1`: the “hERG current change (%, negative = inhibition) at 10uM” value is on record as -2.1%. Consider `CCOc1ccc(C(=O)Nc2ccccc2C#N)cc1[N+](=O)[O-]`, for which the “hERG current change (%, negative = inhibition) at 10uM” value is on record as -55.6%. As to `COC(=O)C1CCN(C(=O)/C=C/c2ccccc2)CC1`, the “hERG current change (%, negative = inhibition) at 10uM” value is 4.21%.
